Source: PubChem BioAssay (NCATS)
Records with an inconclusive call do not appear. Values without a mark were called inactive. Calls of active or inactive are those of the source. Calls come from the whole dose curve; as a rule, active = well fitted inhibition curve with a large enough effect; inconclusive = small, poorly fitted or top-dose-only effect; inactive = flat fitted curve, though single readings scatter.

What follows are compounds tested on Zika virus NS2B-NS3 protease (assay: Primary screen GU AMC qHTS for Zika virus inhibitors (AID 1347154;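 note: 0% = no-inhibitor control and -100% = no-enzyme control; nearly all actives have a fitted effect of over 70% in size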)). Conditions: Zika NS2B-NS3 unlinked protease, AMC fluorogenic substrate; series mostly up to 54.1 µM; activity change, negative = inhibition: at the top concentration.
Method in brief: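 Unlinked Zika NS2B hydrophilic domain–NS3 protease complex at 25 nM in 10 mM Tris-HCl pH 8.0, 0.01% Tween 20, with an AMC peptide substrate. Fluorescence change (340/450 nm) over 15 min at room temperature, normalized to controls, fitted to 4-parameter Hill.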

| SMILES | activity change, negative = inhibition [%] | Potency |
| --- | --- | --- |
| COc1cc2ncnc(-n3nc(-c4ccccn4)nc3N)c2cc1OC | 10.9 |  |
| NC(=O)[C@@H](CCC(F)(F)F)N(Cc1ccc(-c2ncon2)cc1F)S(=O)(=O)c1ccc(Cl)cc1 | -4.66 |  |
| C[N+]1(C)[C@@H]2CC(OC(=O)[C@H](CO)c3ccccc3)C[C@H]1[C@H]1O[C@@H]12 (stereo partly drawn) | 10.2 |  |
| O=C(CCc1ccc(O)cc1)c1c(O)cc(O)cc1O[C@@H]1O[C@H](CO)[C@H](O)[C@H](O)[C@H]1O | -4.96 |  |
| O=c1cc(-c2cccc3c2Sc2ccccc2S3)oc(N2CCOCC2)c1 | -18.9 |  |
| CO[C@H]1C=CO[C@@]2(C)Oc3c(C)c(O)c4c(O)c(c5c(c4c3C2=O)NC2(CCN(CC(C)C)CC2)N=5)=NC(=O)C(C)=CC=C[C@H](C)[C@H](O)[C@@H](C)[C@@H](O)[C@@H](C)[C@H](OC(C)=O)[C@H]1C | -5.35 |  |
| C[C@]12CC[C@@H]3c4ccc(O)cc4CC[C@H]3[C@H]1C[C@@H](O)[C@H]2O | 6.48 |  |
| O=C(O)C=Cc1ccc(O)c(O)c1 | 16 |  |
| COC(=O)C1=CO[C@@H](O)[C@@H]2C(CO)=CC[C@@H]12 | 2.4 |  |
| C[C@@H](O)[C@H]1C(=O)N2C(C(=O)O)=C(S[C@@H]3CN[C@H](C(=O)N(C)C)C3)[C@H](C)[C@H]12 |  | inactive |
| O=c1c(-c2ccc(O)cc2)coc2cc(OC3O[C@H](CO)[C@H](O)[C@H](O)[C@H]3O)cc(O)c12 (stereo partly drawn) | -18.5 |  |
| COc1cc2c(cc1OC)CN(CCc1ccc(NC(=O)c3cc(OC)c(OC)cc3NC(=O)c3cnc4ccccc4c3)cc1)CC2 | -0.525 |  |
| CC(C)C(C)C=CC(C)C1CCC2C3=CC=C4CC(O)CCC4(C)C3CCC21C (stereo not drawn) | -5.01 |  |
